Measurements published in PubChem BioAssay AID1159580 (chemical genetic matrix, 2015).
The campaign covered roughly 5,500 compounds. About 2,000 (36%) were called active. Not shown: some 18% with an inconclusive outcome. Rule as the data show it: active = normalized growth mostly below about 0.91 (no sharp cut-off); inconclusive = no clear call, values can overlap the other calls; inactive = mostly above about 0.92. Some of the results follow.

Test: chemical genetic growth profiling, strain panel (AID 1159580);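 also: tested at 20 µM; growth read once vehicle control cultures reached saturation at 30 °C; 1 = growth at the plate median or of vehicle wells; lower values mean less growth of the strain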
Conditions: S. cerevisiae deletion strains, growth OD
[1] = locus YDL101C, strain DUN1, hits give low values
[2] = locus YHR030C, strain SLT2, hits give low values

Measured: normalized growth

O=C(CSCc1cccc2ccccc12)NNC(=O)c1ccc(F)cc1
inactive: locus YAL013W, strain DEP1, hits give low values 0.998 | locus YBR229C, strain ROT2, hits give low values 0.988 | locus YCL061C, strain MRC1, hits give low values 1 | [1] 1 | locus YDR150W, strain NUM1, hits give low values 0.979 | locus YEL061C, strain CIN8, hits give low values 0.992 | locus YGR078C, strain PAC10, hits give low values 0.993 | [2] 0.93 | locus YHR087W, strain rtc3, hits give low values 0.98 | locus YJR043C, strain POL32, hits give low values 0.988 | locus YJR075W, strain HOC1, hits give low values 0.983 | locus YKL190W, strain CNB1, hits give low values 0.991 | locus YLR039C, strain RIC1, hits give low values 0.958 | locus YLR058C, strain SHM2 (second series), hits give low values 0.982 | locus YLR085C, strain ARP6, hits give low values 0.978 | locus YLR262C, strain YPT6, hits give low values 0.919 | locus YML094W, strain GIM5, hits give low values 1.08 | locus YMR219W, strain ESC1, hits give low values 0.99 | locus YMR263W, strain SAP30, hits give low values 0.984 | locus YNL153C, strain GIM3, hits give low values 0.985 | locus YNL298W, strain CLA4 (second series), hits give low values 0.949 | locus YNL322C, strain KRE1, hits give low values 1 | locus YNR030W, strain Alg12, hits give low values 0.955 | locus YPL055C, strain LGE1, hits give low values 1 | locus YPL241C, strain CIN2, hits give low values 0.989 | locus YPR135W, strain CTF4, hits give low values 1.07

Cc1cccc(NC(=S)NNC(=O)CSCc2cccc3ccccc23)c1
inactive: locus YAR019C, strain CDC15, hits give low values 0.986 | locus YBL105C, strain PKC1, hits give low values 0.988 | locus YBR135W, strain CKS1, hits give low values 0.999 | locus YBR136W, strain MEC1, hits give low values 0.974 | locus YBR160W, strain CDC28, hits give low values 1 | locus YDL017W, strain CDC7, hits give low values 0.987 | locus YDL028C, strain MPS1, hits give low values 0.984 | [1] 0.975 | locus YDL108W, strain KIN28, hits give low values 0.982 | locus YDL132W, strain cdc53, hits give low values 0.989 | locus YDL214C, strain PRR2, hits give low values 0.904 | locus YDR052C, strain DBF4, hits give low values 1 | locus YDR054C, strain cdc34, hits give low values 0.983 | locus YDR226W, strain ADK1, hits give low values 0.988 | locus YDR477W, strain SNF1, hits give low values 0.924 | locus YER123W, strain YCK3, hits give low values 0.851 | locus YER133W, strain GLC7, hits give low values 0.906 | locus YFL009W, strain cdc4, hits give low values 0.99 | locus YFL029C, strain CAK1, hits give low values 0.983 | locus YFR003C, strain YPI1, hits give low values 0.982 | locus YFR019W, strain FAB1, hits give low values 0.965 | locus YFR028C, strain CDC14, hits give low values 0.99 | locus YGR040W, strain KSS1, hits give low values 0.904 | locus YGR052W, strain FMP48, hits give low values 0.992 | locus YGR092W, strain DBF2, hits give low values 0.865 | [2] 0.997 | locus YHR079C, strain IRE1, hits give low values 0.992 | locus YHR082C, strain KSP1, hits give low values 0.983 | locus YHR205W, strain SCH9, hits give low values 0.963 | locus YIL147C, strain SLN1, hits give low values 0.972 | locus YJL095W, strain BCK1, hits give low values 0.995 | locus YJL128C, strain PBS2, hits give low values 0.96 | locus YJL157C, strain FAR1, hits give low values 0.881 | locus YJR016C, strain ILV3, hits give low values 0.984 | locus YJR066W, strain TOR1 (second series), hits give low values 0.866 | locus YJR066W, strain TOR1, hits give low values 0.981 | locus YKL048C, strain ELM1, hits give low values 0.991 | locus YKL067W, strain YNK1, hits give low values 0.914 | locus YKL101W, strain HSL1, hits give low values 0.929 | locus YKL193C, strain SDS22, hits give low values 0.989 | locus YKL203C, strain TOR2, hits give low values 0.989 | locus YLR113W, strain HOG1, hits give low values 0.962 | locus YLR133W, strain CKI1, hits give low values 0.948 | locus YLR403W, strain SFP1, hits give low values 0.909 | locus YML070W, strain DAK1, hits give low values 0.912 | locus YMR001C, strain CDC5, hits give low values 0.988 | locus YMR205C, strain PFK2 (second series), hits give low values 0.943 | locus YMR277W, strain FCP1, hits give low values 0.988 | locus YNL006W, strain LST8, hits give low values 0.986 | locus YNL020C, strain ARK1, hits give low values 0.925 | locus YNL161W, strain CBK1, hits give low values 0.984 | locus YNL183C, strain NPR1, hits give low values 0.996 | locus YNL207W, strain RIO2, hits give low values 0.983 | locus YNL222W, strain SSU72, hits give low values 0.991 | locus YNL307C, strain MCK1 (second series), hits give low values 0.922 | locus YOL078W, strain AVO1, hits give low values 0.988 | locus YOL136C, strain PFK27, hits give low values 0.925 | locus YOR061W, strain CKA2, hits give low values 0.904 | locus YOR119C, strain RIO1, hits give low values 0.965 | locus YOR231W, strain MKK1, hits give low values 0.982 | locus YOR329C, strain SCD5, hits give low values 0.981 | locus YPL031C, strain PHO85, hits give low values 0.904 | locus YPL153C, strain RAD53, hits give low values 0.91 | locus YPL204W, strain HRR25, hits give low values 0.914 | locus YPL209C, strain IPL1, hits give low values 0.983 | locus YPL256C, strain CLN2, hits give low values 1.01 | locus YPR025C, strain CCL1, hits give low values 0.99 | locus YPR106W, strain ISR1, hits give low values 0.99 | locus YPR111W, strain DBF20, hits give low values 0.99 | strain NNK1, hits give low values 0.982 | strain TSCII, hits give low values 0.988
